Sampled rows, rich in hits. Any-hit rate of the full collection: about 4.1%.
ssDAF12 agonist – S. stercoralis DAF-12 nuclear receptor activators, primary screen, cell-based, luminescence, HEK293, GRIP1 co-expression, lit1-tk-luc | hit rate 1% among 370,000 | activation, % at 6.8 µM | HEK293 ssDAF-12/GRIP1 lit1-tk-luc reporter; % of 3 µM dafachronic acid response;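 active means activation above the mean over all tested compounds plus 3 SD, cut at about 0.9% in these data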;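 further: 0% = DMSO-only wells and 100% = 3 µM delta7-dafachronic acid wells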
hcDAF12 agonist – H. contortus DAF-12 nuclear receptor activators, primary screen, cell-based, luminescence, HEK293, lit1-tk-luc reporter; HEK293 hcDAF-12 lit1-tk-luc reporter; 0% DMSO, 100% Δ7-dafachronic acid; activation, % at 6.8 µM; hit rate 1.4% among 370,000; AID 652067, 2013;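 active means activation above the mean of all tested compounds plus 3 SD, cut at about 5.5% in these data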;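 further: 100% = response to 3 µM Δ7-dafachronic acid high control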
DAX1 inh-1 – DAX1 (NR0B1) inhibitors on StAR promoter, primary screen, cell-based, luminescence, SF-1 (NR5A1), full-length DAX-1; HEK293T StAR-luciferase reporter, SF-1/DAX-1 repression relief; inhibition, % at 6.8 µM; hit rate 1.1% among 370,000;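 active means inhibition above the mean over all tested compounds plus 3 SD, cut at about 3.6% in these data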;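 further: 0% = DAX-1 cells with DMSO and 100% = cells lacking DAX-1 with DMSO; higher inhibition means more luminescence from relief of DAX-1 repression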
hgDAF12 agonist – H. glycines DAF-12 receptor agonists, primary screen, cell-based, luminescence, HEK293, GAL4 fusion, UAS-luciferase. HEK293 GAL4-hgDAF12 UAS-luciferase reporter, agonist luminescence; normalized to butyrate control. activation, % at 6.8 µM. hit rate 1.8% among 370,000. AID 687014, 2013;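 active means activation above a cutoff set at the mean of all screened compounds plus 3 SD, cut at about 10% in these data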;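 further: 0% = DMSO wells and 100% = sodium butyrate wells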
DAX1 inh-2 – DAX1 (NR0B1) inhibitors, primary screen, cell-based, HEK293, Gal4-DAX1, luciferase luminescence | Nuclear receptor subfamily 0 group B member 1 (Homo sapiens), P51843 | HEK293 Gal4-DAX1 luciferase reporter | inhibition, % at 6.75 µM | hit rate 0.99% among 340,000;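 active means inhibition above the mean over all tested compounds plus 3 SD, cut at about 4.2% in these data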;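 further: 0% = DAX1-transfected cells with DMSO and 100% = empty-vector control cells with DMSO; inhibition shows as a rise in luminescence from relieved DAX1 repression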
Target sequence (P51843 207-470 limits assumed): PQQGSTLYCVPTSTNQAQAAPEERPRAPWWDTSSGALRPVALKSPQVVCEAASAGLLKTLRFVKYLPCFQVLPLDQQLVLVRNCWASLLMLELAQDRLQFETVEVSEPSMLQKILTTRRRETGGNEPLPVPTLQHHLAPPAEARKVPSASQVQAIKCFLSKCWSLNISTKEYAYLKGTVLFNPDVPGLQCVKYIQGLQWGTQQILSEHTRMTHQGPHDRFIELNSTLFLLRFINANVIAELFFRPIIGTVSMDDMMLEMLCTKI
The depositor's hits bear a star; / = no result shown.

SMILES	ssDAF12 agonist	hcDAF12 agonist	DAX1 inh-1	hgDAF12 agonist	DAX1 inh-2
CCOc1ccc(N(CC(=O)NCc2ccccc2C)S(C)(=O)=O)cc1	0	2	2	8	4.3*
CC1CCN(C(=O)c2cc(-c3ccc4c(c3)OCO4)on2)CC1	0	4	2	12*	1
Cc1ccccc1C(=O)N1CCC[C@@H]1C(=O)N1CCC[C@H]1C(=O)NCc1ccccc1	-1	2	1	0	/
Cc1c(C(=O)Nc2cccc(S(=O)(=O)N3CCOCC3)c2)oc2ccc(Br)cc12	-1	-1	0	3	1
C/C(=N/NC(=O)CNC(=O)c1cccc(F)c1)c1ccc2c(c1)CCCC2	-1	0	0	2	0
O=C(Cc1ccc([N+](=O)[O-])cc1)NCc1ccccc1Cl	-1	-1	0	-3	0
COc1ccc([C@H]2Cc3cccc(O)c3C(=O)O2)cc1O	0	3	-1	3	2
CN(C(=O)c1cccc(NC(=O)Cc2ccc(NC(=O)C3CCN(C(=O)c4ccccc4)CC3)cc2)c1)C1CCCCC1	-1	-3	0	-1	-1
CCCCc1ccc(Nc2ncccc2C#N)cc1	1	5.8*	1	8	1
C#Cc1cccc(OCC(C)CN2CCC(C(O)(c3ccccc3)c3ccccc3)CC2)c1 (stereo not drawn)	-2	-3	0	1	/
CN(C1CCCCC1)S(=O)(=O)c1ccc2c(c1)c(=O)c(C(=O)NCCCN1CCCC1)cn2C	-2	1	1	2	4.9*
O=Cc1ccc2cccnc2n1	2.0*	6.1*	0	1	1
CSCc1ccc(C(=O)NCCSc2ccc(Br)cc2)cc1	-1	5	4.1*	6	0
Cc1cc(-c2nnc(CCC(=O)NCc3ccc(F)c(F)c3)o2)no1	1.9*	0	0	3	4.3*
COc1cccc(-n2c([S-])c(C(=O)Nc3ccc(S(=O)(=O)N4CCOCC4)cc3)[n+]3cc(C(N)=O)ccc23)c1	0	1	1	10	4.2*
COc1cccc(NC(=O)Nc2nc3ncccn3c2-c2ccc(C(F)(F)F)cc2)c1	0	-2	-1	0	/
COc1cc(C(=O)Nc2nc3ccccc3[nH]2)cc(OC)c1OC	-2	0	1	5	-1
COc1ccc(C)cc1Nc1n[n+](-c2ccccc2)c(-c2ccc(SC)cc2)s1	0	2	0	12*	4
Cc1ccc(OCC(=O)N2CCc3ccccc32)c([N+](=O)[O-])n1	-2	0	2	11*	0
CCCc1nc2c3ccccc3ccn2c1Cc1ccccc1OC	0	3	0	6	/
COc1ccc(/C=N/NC(=O)c2c(C)nnn2-c2nonc2N)cc1OC	-1	0	0	0	5.8*
Cc1cccc(-n2ccnc2SCC(=O)Nc2cccc(S(=O)(=O)NC3=NCCC3)c2)c1C	-1	-2	-2	-4	-2
O=C1Nc2ccccc2N=C(c2ccccc2)C1N(C(=O)c1ccnc2ccccc12)c1ccccc1 (stereo not drawn)	0	3	0	6	/
COC(=O)c1ccccc1NC(=O)c1cc2ccccc2o1	0	3	0	4	1
O=c1[nH]n(-c2ccc(F)cc2)c2ncccc12	-1	-1	0	0	0
SMILES	ssDAF12 agonist	hcDAF12 agonist	DAX1 inh-1	hgDAF12 agonist	DAX1 inh-2
Cc1ccc(-c2nnc(SCC(=O)Nc3ccc4c(c3)OCCO4)n2-c2ccc(C)cc2)cc1	-1	-2	0	4	/
COc1ccc(N=C2C(=Nc3ccc(OC)cc3)N(c3ccc(OC)cc3)C(=S)N2c2ccccc2)cc1	0	4	2	9	2
O=C(/C=C/c1ccccc1)NCC1(c2ccccc2)CCOCC1	-1	0	0	-1	5.0*
O=C(O)C(Cc1c[nH]c2ccccc12)NS(=O)(=O)c1ccc2ccccc2c1 (stereo not drawn)	0	4	0	1	1
Nc1nc2c(ncn2[C@@H]2O[C@H](C(=O)NCCCc3ccccc3)[C@@H](O)[C@H]2O)c(=O)[nH]1	-1	1	1	-1	/
COC(=O)C(Cc1c[nH]c2ccccc12)NC(=O)C(C)C (stereo not drawn)	-1	1	-1	-1	0
O=C(Nn1cnc2ccccc2c1=O)c1ccccc1Cl	-1	0	1	2	2
Nc1nnc(SCC(=O)c2ccc3ccccc3c2)s1	1.1*	3	3	10	1
Clc1cccc(N=NN2CCOCC2)c1Cl	1.7*	1	0	4	0
O=C(Nc1cccnc1Cl)c1cc(-c2ccco2)on1	0	0	2	13*	1
COc1ccc2[nH]cc(C(C)c3c[nH]c4ccccc34)c2c1 (stereo not drawn)	0	4	-1	2	/
COc1cc(OC)c(C(=O)c2ccccc2[N+](=O)[O-])c(OC)c1	-1	2	-1	4	0
Cc1ccc(S(=O)(=O)N2CCCCC2)cc1NC(=O)Cc1c[nH]c2ccccc12	0	5.8*	0	-1	0
COc1cc(/C=N/NC(=O)C(Cc2c[nH]c3ccccc23)NC(=O)OCC(C)C)cc([N+](=O)[O-])c1OCc1ccccc1 (stereo not drawn)	0	1	0	-2	5.2*
O=C(Nc1ccc2c(c1)OCCO2)c1ccco1	0	1	3	4	2
Cn1cnc(S(=O)(=O)N2CCCCC2c2cc(C(=O)Nc3cccc(C#N)c3)no2)c1 (stereo not drawn)	-1	-2	1	-1	/
CN(C)c1ccc(/C=N/NC(=O)c2ccc3c(c2)OCCO3)cc1	-1	4	3	7	1
COC(=O)c1sc2nc3c(cc2c1N)C(=O)CC(C)(C)C3	0	1	1	2	0
CC(=O)Nc1cc2c3c(cccc3c1)-c1ccccc1-2	0	2	1	11*	1
CC(C)c1ccc(OCC(=O)NC2=NCCS2)cc1	0	5	3.7*	7	1
O=C(Nc1cccnc1)c1ccc(N2CCOCC2)c([N+](=O)[O-])c1	-2	-1	0	0	1
CCN(CC)C(=O)c1cc2sc3ccccc3c2s1	-1	1	1	12*	2
COc1ccc(CN2C(=O)c3cccnc3C2=O)cc1S(=O)(=O)N1CC(C)CC(C)C1 (stereo not drawn)	-1	2	0	-1	0

Screening data as filed in PubChem BioAssay.
